Reference: PubChem BioAssay (NCI)
About 83,000 compounds went through this panel and 20% of them were active in at least one assay; those are over-represented in the sample as a whole.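 Growth was measured after 48 h exposure to one concentration of compound in 96-well plates. Values under 10 count as active.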 Values without a mark were called inactive. The source made the active and inactive calls.

Experiments:
Assay in all cases: NCI-60 one-dose screen, 48 h (100 = growth as untreated, 0 = no growth, -100 = all killed)
Settings in all cases: 10 µM unless noted
[1] = test system: HCT-15 colon
[2] = test system: HT29 colon
[3] = test system: SNB-75 CNS
[4] = test system: U251 CNS
[5] = test system: PC-3 prostate
[6] = test system: UACC-62 melanoma
[7] = test system: LOX IMVI melanoma
[8] = test system: SK-MEL-28 melanoma
[9] = test system: SK-MEL-2 melanoma
[10] = test system: EKVX NSCLC
[11] = test system: SN12C renal
[12] = test system: UO-31 renal
[13] = test system: TK-10 renal
[14] = test system: ACHN renal
[15] = test system: CAKI-1 renal
[16] = test system: A498 renal
[17] = test system: CCRF-CEM leukemia
[18] = test system: MOLT-4 leukemia
[19] = test system: SK-MEL-5 melanoma

SMILES	growth [1]	growth [2]	growth [3]	growth [4]	growth [5]	growth [6]	growth [7]	growth [8]	growth [9]	growth [10]	growth [11]	growth [12]	growth [13]	growth [14]	growth [15]	growth [16]	growth [17]	growth [18]	growth [19]
COc1ccc(OCC(=O)Nc2ccc(-c3nc4ccccc4s3)cc2C)cc1	85.9%	91.7%	83.4%	96.2%	75.9%	83.2%	89%	107%	94.1%	65%	88.8%	44.7%	64.9%	99.4%	78.4%	101%	89.6%	55.9%	–
CC/C(=C(\c1ccccc1)c1ccc(OCCNC)cc1)c1ccccc1	-94.3% (active)	-89.8% (active)	-81.7% (active)	-80.3% (active)	-67.6% (active)	-99.1% (active)	-100% (active)	-98.5% (active)	-90.5% (active)	-69.2% (active)	-90.5% (active)	–	-80.7% (active)	-95% (active)	-68.2% (active)	-62.2% (active)	0.764% (active)	27.1%	-99.8% (active)
c1ccc(Sc2ncnc3ccccc23)cc1	75.2%	88.2%	73.2%	87.2%	83.5%	66.2%	67.5%	85.5%	44.3%	84.2%	69%	52.7%	96.5%	90.9%	–	82%	48.5%	38%	66.1%
CCOC(=S)SCc1ccc(Cl)cc1	94.8%	103%	76.5%	90.5%	81.7%	95.5%	99.3%	114%	105%	83.8%	–	91.1%	105%	98.1%	–	75.8%	130%	82.2%	106%
Cc1cc2c(cc1C)NC1=C(N2)OC(c2c3ccccc3cc3ccccc23)C1=O (stereo unspecified)	0.544% (active)	12.5%	49.4%	-8.89% (active)	28.2%	3.19% (active)	-35.4% (active)	31.5%	31%	22.2%	14.3%	–	107%	29%	42.5%	142%	20.5%	24.8%	-40.6% (active)
C(=N\Nc1nnn(Cc2ccccc2)n1)/c1ccccc1	23.1%	20.1%	75%	31.7%	51.9%	41.5%	48.8%	45.4%	34%	57.6%	–	61.2%	76.6%	67.2%	95.2%	38.2%	35%	38.2%	32%
O=C(Nc1cccc2c1C(=O)c1cccc(Nc3cccc4c3C(=O)c3cccc(NC(=O)c5ccccc5)c3C4=O)c1C2=O)c1ccccc1	110%	124%	92.8%	109%	87.2%	–	98.1%	118%	109%	125%	–	86.3%	108%	104%	–	121%	89.5%	104%	112%
CN1/C(=C\C=C\C2=[N+](C)c3ccccc3C2(C)C)C(C)(C)c2ccccc21	8.08% (active)	-33.9% (active)	-5.88% (active)	9.16% (active)	2.66% (active)	-77.3% (active)	0.458% (active)	-25.4% (active)	-56.6% (active)	13.3%	–	8.16% (active)	5.75% (active)	1.47% (active)	23%	1.83% (active)	7.62% (active)	-12.6% (active)	-98.5% (active)
COC1=CC(=O)C(OC)=C(OC)C1=O	102%	107%	90.1%	100%	98.1%	87.5%	84.6%	98.6%	99.3%	98.6%	101%	104%	115%	111%	–	88.2%	31.9%	-7.34% (active)	97.5%
CCN(CC)CC(C)Nc1ccc([N+](=O)[O-])c2sc3ccccc3c(=O)c12 (stereo unspecified)	23.6%	12%	36.3%	28.4%	14.6%	33.5%	14.7%	–	26.8%	34.5%	37.2%	0.595% (active)	49.5%	7.58% (active)	18.1%	29.8%	15.2%	-24% (active)	5.5% (active)
c1ccc(CSc2ncnc3nc[nH]c23)nc1	103%	112%	97.2%	113%	112%	88.4%	106%	128%	112%	99.6%	98.6%	96.4%	101%	105%	57%	102%	102%	97.7%	–
CN1Cc2c(cc(CN3CCCCC3)n2C)C(c2ccc(Br)cc2)C1 (stereo unspecified)	67.7%	49.6%	70.3%	86.4%	82.9%	-16.1% (active)	68.2%	54.3%	114%	77.2%	84.8%	–	92.3%	98.1%	83.7%	98.1%	88.2%	92.5%	61.2%
CCCN(CCC)CN(CCC)CCC	102%	96.5%	96%	98.1%	97.5%	–	104%	106%	108%	98.8%	–	84.8%	106%	102%	–	91.8%	–	97.1%	107%
CS(=O)(=O)c1ccc(-c2cnc3ccc(-c4cccc(S(C)(=O)=O)c4)nn23)cc1	28.2%	33.7%	12.4%	46.3%	37.6%	28.8%	12.3%	52.5%	48.3%	67.5%	–	24.2%	40%	22.4%	23.2%	-15.6% (active)	18.4%	0.943% (active)	38.3%
CCN(CC)CC(C)(C)C(=O)/C=C/c1ccccc1	21.2%	49%	81.6%	86.4%	69%	39.8%	-2.72% (active)	67.8%	99.9%	26.7%	41.1%	–	91.5%	43.1%	–	68.4%	9.36% (active)	19.1%	81.9%
CN(C)c1ccc(/C=C(\C#N)c2nc3ccccc3s2)cc1	106%	100%	89.4%	106%	105%	101%	113%	119%	106%	89.5%	104%	90.7%	121%	101%	–	112%	81.8%	96.4%	98.4%
CCN1CCN(Cc2ccc(NC(=O)Nc3nc4ccc(Oc5ccnc(C(=O)NC)c5)cc4s3)cc2C(F)(F)F)CC1	-55.8% (active)	1.79% (active)	-87.4% (active)	-60.8% (active)	-63.3% (active)	-92.7% (active)	-78.9% (active)	-85.2% (active)	-22.8% (active)	14.2%	–	-80.5% (active)	-35.9% (active)	-84.5% (active)	-44.2% (active)	-33.4% (active)	0.0502% (active)	–	19.8%
O=C(O)c1cccnc1Br	97.6%	109%	86.2%	97.9%	108%	96%	96.6%	112%	99.6%	107%	–	73.5%	113%	99.6%	94.1%	104%	121%	103%	109%
